Screens from PubChem.
This is a sample that favours compounds with a hit; in the whole collection about 22% have one here.
Shiga inhibitor = A qHTS for Small Molecule Inhibitors of Shiga Toxin. inhibition, % at 38.7 µM. hit rate 9.2% among 290,000. Vero cells, Shiga toxin protein synthesis inhibition reporter; in the data active means inhibition mostly above about 28%, no sharp cut-off; inactive means mostly below about 43%
Pf growth 48h = Primary qHTS for delayed death inhibitors of the malarial parasite plastid, 48 hour incubation; Potency, µM (highest dose often 28.7 µM), actives largely listed as inhibitors; hit rate 5.9% among 310,000; P. falciparum luciferase growth in erythrocytes, 48 h; AID 504832, 2011
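Compounds are pin-transferred into medium, infected erythrocytes (2% hematocrit, 0.1% parasitemia final) are added, and plates sit one parasite generation at 37 C in 5% CO2. Detection reagent is then added and luminescence measured.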
Pf growth 96h = Primary qHTS for delayed death inhibitors of the malarial parasite plastid, 96 hour incubation | Potency, µM (titrated, usually from 28.7 µM), actives largely listed as inhibitors | hit rate 6.9% among 320,000 | P. falciparum luciferase reporter growth, 96 h
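Infected RBCs, 2% Hct / 0.05% parasitemia final; luciferase-reporter P. falciparum; cpd 96 h, 37 C, 5% CO2; luciferase detection reagent; luminescence.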
LmPK inhibitor = qHTS Assay for Inhibitors of Leishmania Mexicana Pyruvate Kinase (LmPK) | purified LmPK, Kinase-Glo ATP luminescence, 1 h | Potency, µM (series often up to 57.5 µM), usual class: inhibitors | Q27686 | hit rate 0.37% among 290,000
Target sequence (Q27686 whole entry, looked up): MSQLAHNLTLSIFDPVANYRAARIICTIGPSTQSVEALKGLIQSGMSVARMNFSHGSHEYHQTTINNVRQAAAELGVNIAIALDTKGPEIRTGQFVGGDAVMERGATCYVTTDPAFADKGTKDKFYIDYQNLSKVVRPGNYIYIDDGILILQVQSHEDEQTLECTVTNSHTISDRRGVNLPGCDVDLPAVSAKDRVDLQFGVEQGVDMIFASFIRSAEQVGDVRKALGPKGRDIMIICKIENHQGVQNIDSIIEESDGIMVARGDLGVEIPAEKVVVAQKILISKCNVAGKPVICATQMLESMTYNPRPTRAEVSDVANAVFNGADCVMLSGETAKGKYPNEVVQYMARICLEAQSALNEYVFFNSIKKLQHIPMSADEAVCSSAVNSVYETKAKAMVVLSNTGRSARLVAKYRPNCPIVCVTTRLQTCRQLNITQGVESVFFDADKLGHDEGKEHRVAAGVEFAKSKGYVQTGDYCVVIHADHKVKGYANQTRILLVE
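Purified LmPK (0.1 nM) converted ADP (0.1 mM) to ATP with PEP (0.5 mM) in imidazole buffer pH 7.2 with KCl and MgCl2, 1 h at room temperature. ATP was read by Kinase-Glo luminescence; data normalized to uninhibited and no-enzyme controls.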
CHX counter = Cycloheximide Counterscreen for Small Molecule Inhibitors of Shiga Toxin. cell reporter, cycloheximide protein synthesis inhibition counterscreen. max response, %. hit rate 12% among 300,000; in the data active means max response mostly above about 13%, no sharp cut-off; inactive means mostly below about 14%; further: read at 38.3 µM for the half of the compounds with a filed dose
Of the large screens only hits and unclear results are named; the others gave an inactive call. Unless noted, the call rests on the fitted dose curve; in most records, active means well fitted inhibition curve with a large enough effect; inconclusive means small, poorly fitted or top-dose-only effect, or another doubt; inactive means no such curve, though single readings can be large or run the other way.

Clc1ccc(OCc2noc(-c3ccsc3)n2)c(Cl)c1	Shiga inhibitor 130.2, CHX counter 49.8
O=C(NCCc1ccccc1)c1ccncc1	Shiga inhibitor 95, CHX counter 32 (no result: Pf growth 96h)
CCCCOC(=O)Nc1ccc(S(=O)(=O)Nn2cnnc2)cc1	none
Cc1ccc(SCCC(=O)Nc2nccs2)cc1	none
COc1cc(/C=N/Nc2nc(=O)[nH]nc2C)cc([N+](=O)[O-])c1O	Shiga inhibitor 57, Pf growth 48h 1.2µM, Pf growth 96h 0.66µM, CHX counter 25
CC(C)(C)c1cc(-c2ccccc2)no1	none
Cc1nc(N)sc1-c1csc(Nc2ccccc2)n1	Shiga inhibitor 51.6, CHX counter 24.9
CC[C@H]1OC(=O)[C@H](C)[C@@H](O[C@H]2C[C@@](C)(OC)[C@@H](O)[C@H](C)O2)[C@H](C)[C@@H](O[C@@H]2O[C@H](C)C[C@H](N(C)C)[C@H]2O)[C@](C)(O)C[C@@H](C)CN(C)[C@H](C)[C@@H](O)[C@]1(C)O	Pf growth 48h 13.5µM, Pf growth 96h 0.135µM (no result: Shiga inhibitor, LmPK inhibitor, CHX counter)
Cc1ccc(-c2cc(C(F)F)n3ncc(C(=O)N4CCN(c5cccc(C)c5C)CC4)c3n2)cc1	none
N#CCc1ccc(NC(=O)Nc2cccc(Cl)c2)cc1	Pf growth 48h inconclusive, CHX counter 32
COc1ccc(CN2CCn3ncc(C(=O)Nc4ccccc4)c3C2=O)cc1	Shiga inhibitor 52, Pf growth 96h inconclusive, CHX counter 32
COc1cc(NS(=O)(=O)c2ccc(Nc3nc(-c4ccccc4)cs3)cc2)nc(OC)n1	none
O=c1[nH]c(-c2ccccc2Cl)nc2c1sc(=S)n2-c1ccccc1	none
Cn1cc(CN2CCC(n3nccc3NC(=O)Cc3ccccc3)CC2)cn1	none
O=C(NCCc1ccccc1)C(=O)NCc1ccncc1	none
Oc1ccc2ccccc2c1CN1CCN(c2ccccc2)CC1	Pf growth 48h 8.3µM, Pf growth 96h inconclusive
O=c1c2c(-c3ccccc3)csc2nc2c3ccccc3c(NCCN3CCOCC3)nn12	Pf growth 48h 3.3µM, Pf growth 96h 1.2µM, LmPK inhibitor inconclusive
O=C1C(Cc2ccccc2)Nc2ncnc(N3CCOCC3)c2N1Cc1ccc(Br)cc1 (centres undefined)	Pf growth 48h 13µM, Pf growth 96h inconclusive (no result: Shiga inhibitor, LmPK inhibitor, CHX counter)
COc1ccc(N/C=C\C(=O)c2ccc3c(c2)OCO3)cc1OC	Shiga inhibitor 24.5, Pf growth 96h 4.65µM, CHX counter 66.5
Cn1c(C(=O)OC(C(=O)NCc2ccco2)c2ccncc2)cc2sccc21 (centres undefined)	none (no result: Pf growth 48h)
Cc1cc(NC(=O)c2cc(-c3ccccn3)nc3c(Cl)cccc23)no1	Pf growth 96h 2.1µM
CC(C)NC(=O)C1(S(=O)(=O)c2ccccc2)CC=CC1	none
Cc1cccnc1NC(=O)Nc1cccc(Cl)c1	Shiga inhibitor 60, Pf growth 96h inconclusive
CC(Oc1ccc(Br)cc1)C(=O)NCC(c1cccs1)N1CCOCC1 (centres undefined)	Pf growth 48h inconclusive (no result: Shiga inhibitor, LmPK inhibitor, CHX counter)
CCC1CCCCN1C(=O)CSc1nnc(-c2ccc(Cl)cc2)o1 (centres undefined)	Pf growth 96h inconclusive (no result: Pf growth 48h)
CC(=O)Nc1ccc2nc(NC(=O)COc3ccccc3Cl)sc2c1	Shiga inhibitor 43.2, CHX counter 26.2
Cc1ccnc2ccc(-c3nc4ccccc4o3)cc12	Shiga inhibitor 55.5, CHX counter 21.4
Cc1ccc2c(CC(=O)NC3=NCCS3)coc2c1	Shiga inhibitor 57.6, CHX counter 28.7
O=C(O)c1cccc(N2C(=O)c3ccc4c5c(ccc(c35)C2=O)C(=O)N(c2cccc(C(=O)O)c2)C4=O)c1	none
O=C(Nc1ccccc1Cl)N1CCN(c2ccccn2)CC1	none
Nc1nc(CCl)nc(N(c2ccccc2)c2ccccc2)n1	Pf growth 48h 5.22µM, Pf growth 96h 2.08µM
Cc1ccc2nc(C(F)OC(F)(F)F)[nH]c2c1 (centres undefined)	none
Cc1ccc(C(=O)OC(C)C(=O)c2cc(C)c(C)cc2C)o1 (centres undefined)	Pf growth 48h inconclusive, CHX counter 20
COCCNC(=O)/C(C#N)=C/c1ccc(C(=O)O)cc1	none
O=C(COC(=O)/C=C/c1cccs1)Nc1ccc2ccccc2c1	none
CCC1(CC)Cc2ccccc2C(C2=C(O)CC(C)(C)CC2=O)=N1	Pf growth 96h inconclusive
Cn1c(SCC(=O)Nc2ccccc2Br)nnc1-c1cnccn1	Pf growth 96h inconclusive
COCCNC(=S)N1CCN(Cc2cccc(OC)c2)CC1	Pf growth 96h inconclusive
O=C(CN1CCN(Cc2ccccc2Cl)CC1)N/N=C/c1cccs1	Pf growth 48h inconclusive
CCOC(=O)COc1c(Cl)cc(C2NC(=S)NC(c3ccccc3)=C2C(C)=O)cc1OCC (centres undefined)	Pf growth 48h inconclusive, Pf growth 96h inconclusive
Cc1cc2c(cc(C(=O)NCc3cccnc3)n2Cc2ccc(Cl)cc2)o1	Pf growth 48h inconclusive, Pf growth 96h 10.4µM
O=C1c2ccccc2C(=O)N1CC(O)COc1ccc(Cl)cc1 (centres undefined)	CHX counter 18.5
O=C(Nc1cc2c(oc1=O)CCCC2=O)c1ccc(Cl)cc1	CHX counter 20
O=[N+]([O-])c1cccc(/C=N/N2CCN(Cc3ccc(Cl)cc3)CC2)c1	none
Cc1[nH]c2ccc(-c3nnc(SCC(=O)c4ccc(F)cc4)o3)cc2c1C	Pf growth 96h inconclusive
O=C(CSCc1ccccc1)N/N=C/c1cc2c(cc1Br)OCO2	none
CCOC(=O)N1CCN(c2ccnc3cc(Cl)ccc23)CC1	Pf growth 48h 2.6µM, Pf growth 96h 2.3µM
COc1ccc(N2C(=NC(=O)C(C)Oc3ccccc3)SC3CS(=O)(=O)CC32)cc1 (centres undefined)	none
Cc1ccc(C(=O)c2cnc3cc4c(cc3c2S(=O)(=O)c2ccccc2)OCCO4)cc1	Shiga inhibitor 100, Pf growth 48h 3.3µM, Pf growth 96h inconclusive, CHX counter 68
O=C(NCc1ccc2c(c1)OCO2)C1CCCCC1	Shiga inhibitor 42.2, Pf growth 96h inconclusive, CHX counter 13.0
COc1cccc(C(C)NC(=O)c2ccncc2)c1 (centres undefined)	none
CCn1cc(C(=O)NNC(=O)c2ccc(Cl)cc2)c(=O)c2ccc(C)nc21	none
CC(C)OC(=O)c1ccc(NC(=O)C2C3CC4OC(=O)C2C4C3)cc1 (centres undefined)	Shiga inhibitor 60.5, CHX counter 33.5 (no result: Pf growth 96h)
COCCn1c(C)cc(C(=O)CSc2ncn[nH]2)c1C	Shiga inhibitor 71, CHX counter 36
C=CCOC(=O)C1=C[C@H](c2cn(C(C)=O)c3ccccc23)[C@@H](CCCO)[C@H](OCC)O1	Pf growth 48h inconclusive, Pf growth 96h 11.7µM
COC(=O)C1=C(N)Oc2cc(C)n(CCc3ccccc3)c(=O)c2C1c1cccnc1 (centres undefined)	Pf growth 48h 10.4µM, Pf growth 96h inconclusive
O=C(NCCc1c[nH]c2ccccc12)c1ccccc1O	Shiga inhibitor 29, CHX counter 38 (no result: Pf growth 48h, Pf growth 96h, LmPK inhibitor)
Cc1ccc(/C=N/Nc2ccc(C(=O)O)cc2)o1	Shiga inhibitor 75.7, Pf growth 96h inconclusive, CHX counter 30.0
